Test results published in PubChem BioAssay.
The source made the active and inactive calls.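 The calls were made as follows, unless noted: active = mean inhibition above 46.5%, the solvent-only control mean plus 3 SD; inactive = the rest.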

Key:
[1] = system: transactivating tegument protein VP16 (Human herpesvirus 1); test: compounds suppressing VP16-driven luciferase signal – cell-based, luminescence, single concentration, counter-screen for SRC2 inhibitor project (AID 652007; in the data active = inhibition above about 36%); conditions: cell-based VP16 transactivation luciferase reporter, at 8.9 µM, hits give high values
[2] = target: Nuclear receptor coactivator 2 (Homo sapiens) (UniProt Q15596); test: inhibition of GAL4-SRC2 driven luciferase expression – cell-based, luminescence, HEK293, triplicate, confirmation (AID 652008); conditions: HEK293 GAL4-SRC2 luciferase reporter, at 8.9 µM, hits give high values;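 also: 0% = DMSO-treated cells and 100% = Gossypol at 36 µM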
Nuclear receptor coactivator 2 (Homo sapiens), sequence (Q15596 whole entry, looked up, the tested form may be a part): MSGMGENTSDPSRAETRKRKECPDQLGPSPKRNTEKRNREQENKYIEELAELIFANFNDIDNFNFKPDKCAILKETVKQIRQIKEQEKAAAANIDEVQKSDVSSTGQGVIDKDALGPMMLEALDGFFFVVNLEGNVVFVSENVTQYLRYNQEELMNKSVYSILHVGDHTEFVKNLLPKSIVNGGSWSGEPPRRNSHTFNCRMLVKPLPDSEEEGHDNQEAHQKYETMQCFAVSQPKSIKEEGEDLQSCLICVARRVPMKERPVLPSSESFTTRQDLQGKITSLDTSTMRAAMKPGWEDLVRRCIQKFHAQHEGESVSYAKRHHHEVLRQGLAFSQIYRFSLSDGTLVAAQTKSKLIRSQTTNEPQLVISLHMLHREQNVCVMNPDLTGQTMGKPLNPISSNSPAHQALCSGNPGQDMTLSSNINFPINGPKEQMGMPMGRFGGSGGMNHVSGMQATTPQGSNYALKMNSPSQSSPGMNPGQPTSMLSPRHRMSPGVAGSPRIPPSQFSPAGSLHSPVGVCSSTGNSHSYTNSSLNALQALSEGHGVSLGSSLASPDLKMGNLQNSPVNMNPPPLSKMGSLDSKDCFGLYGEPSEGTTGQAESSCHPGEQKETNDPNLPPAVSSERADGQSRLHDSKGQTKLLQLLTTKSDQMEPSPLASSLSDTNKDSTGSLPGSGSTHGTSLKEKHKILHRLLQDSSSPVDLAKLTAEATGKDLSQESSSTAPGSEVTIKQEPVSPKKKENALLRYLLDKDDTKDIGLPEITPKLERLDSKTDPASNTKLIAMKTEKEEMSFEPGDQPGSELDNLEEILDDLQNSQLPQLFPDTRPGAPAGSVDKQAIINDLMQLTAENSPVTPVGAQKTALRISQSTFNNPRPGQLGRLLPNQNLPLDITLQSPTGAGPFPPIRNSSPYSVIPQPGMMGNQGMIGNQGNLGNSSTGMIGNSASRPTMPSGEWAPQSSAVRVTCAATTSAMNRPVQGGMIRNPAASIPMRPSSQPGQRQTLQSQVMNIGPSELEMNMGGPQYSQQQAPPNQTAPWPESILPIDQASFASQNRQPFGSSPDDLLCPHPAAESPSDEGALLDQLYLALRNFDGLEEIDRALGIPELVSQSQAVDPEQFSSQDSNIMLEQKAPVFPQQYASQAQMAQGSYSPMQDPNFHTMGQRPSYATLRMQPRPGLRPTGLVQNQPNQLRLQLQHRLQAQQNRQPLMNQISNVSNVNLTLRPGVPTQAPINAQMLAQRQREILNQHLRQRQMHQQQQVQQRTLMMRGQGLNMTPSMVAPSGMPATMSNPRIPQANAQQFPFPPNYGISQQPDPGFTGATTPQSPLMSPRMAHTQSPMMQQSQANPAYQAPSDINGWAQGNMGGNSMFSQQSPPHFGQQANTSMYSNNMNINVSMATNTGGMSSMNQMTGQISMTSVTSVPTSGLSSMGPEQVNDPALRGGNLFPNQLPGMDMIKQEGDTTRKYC

O=[N+]([O-])c1ccc(S(=O)(=O)c2ccccc2)nc1
inhibition [1]: 51.9% (active)
inhibition [2]: 36% (inactive)

O=C(N/N=C/c1coc2ccc(Cl)cc2c1=O)c1cc(O)cc(O)c1
inhibition [1]: 23.4% (inactive)
inhibition [2]: 18.5% (inactive)

CC(C)(c1ccc(O)cc1)c1ccc(O)c(C(=O)O)c1
inhibition [1]: -8.08% (inactive)
inhibition [2]: -5.54% (inactive)

O=C(NC1CC1)c1ccc2c(c1)N(Cc1ccc(Cl)cc1)CCS2
inhibition [1]: 4.34% (inactive)
inhibition [2]: 18.6% (inactive)

CC(C)(C)c1ccc(OCCC(=O)OCC(=O)NC2CC2)cc1
inhibition [1]: 23.8% (inactive)
inhibition [2]: 2.38% (inactive)

CC(=O)N1CCCc2cc(S(=O)(=O)N3CCCC(C(=O)NCc4ccccc4Cl)C3)ccc21 (centres undefined)
inhibition [1]: 24.9% (inactive)
inhibition [2]: 21.1% (inactive)

O=C(O)/C=C/C(=O)N(CC1CCCO1)C1CC(=O)N(c2c(Cl)cccc2Cl)C1=O (centres undefined)
inhibition [1]: -22.7% (inactive)
inhibition [2]: -29.3% (inactive)

CC(=O)C1=CCC(c2ccccc2Cl)N(S(=O)(=O)c2ccc(C)cc2)C1 (centres undefined)
inhibition [1]: 13.9% (inactive)
inhibition [2]: 15.3% (inactive)

CCOc1ccc(-n2nc3ccc(N)cc3n2)cc1
inhibition [1]: -14.3% (inactive)
inhibition [2]: 66% (active)

Cn1cc(CN2CCN(CCO)CC2)c(-c2ccc(Oc3ccccc3)cc2)n1
inhibition [1]: -9.32% (inactive)
inhibition [2]: 7.36% (inactive)

O=C(COc1ccc([N+](=O)[O-])cc1)Nc1ccc(C(=O)NCc2cccnc2)cc1
inhibition [1]: -13.3% (inactive)
inhibition [2]: 27.8% (inactive)

Cc1nnc(SCc2nc3sc(C(=O)O)c(C)c3c(=O)[nH]2)s1
inhibition [1]: 21.2% (inactive)
inhibition [2]: 9.02% (inactive)

Cc1ccc(NC(=O)CSc2ncnc3ccccc23)cc1S(=O)(=O)N1CCCCCC1
inhibition [1]: 12.7% (inactive)
inhibition [2]: 20.7% (inactive)

CCc1ccc(/C=C2\SC(=S)N(CCCC(=O)Nc3cc(C)on3)C2=O)cc1
inhibition [1]: 28.9% (inactive)
inhibition [2]: 73.4% (active)

Cc1ccc(Nc2nc(-c3c(C)nc4ccccn34)cs2)cc1
inhibition [1]: -16.9% (inactive)
inhibition [2]: 20.1% (inactive)

Cc1nnc(NC(=O)c2nc(S(=O)(=O)Cc3ccccc3)ncc2Cl)s1
inhibition [1]: 1.66% (inactive)
inhibition [2]: 22.4% (inactive)

CC(C)c1nnc(NC(=O)c2nc(S(=O)(=O)Cc3ccccc3F)ncc2Cl)s1
inhibition [1]: 16.4% (inactive)
inhibition [2]: 48% (active)

COc1cccc(-c2ncn(CCc3ccccc3OC)c2CC(C)C)c1
inhibition [1]: -2.53% (inactive)
inhibition [2]: 18.6% (inactive)

O=C(C(O)c1ccc(Br)cc1)N1CCC(Nc2ccc3[nH]ncc3c2)CC1 (centres undefined)
inhibition [1]: -4.16% (inactive)
inhibition [2]: -7.36% (inactive)

O=C(O)c1ccc(Nc2nc3c(s2)CCCC3)cc1
inhibition [1]: -31% (inactive)
inhibition [2]: 10.9% (inactive)

COc1ccc(/C=C2\SC(=S)N(CCC(=O)N3CCCCC3CCO)C2=O)cc1 (centres undefined)
inhibition [1]: 1.26% (inactive)
inhibition [2]: 26.7% (inactive)

CCOc1ccc(NC(=S)C(C#N)=C2N(C)c3ccccc3N2C)cc1
inhibition [1]: -4.65% (inactive)
inhibition [2]: -15.8% (inactive)

Cc1c(CCC(=O)N[C@@H](CC(C)C)C(=O)O)c(=O)oc2cc3oc4c(c3cc12)CCCC4
inhibition [1]: 37.5% (active)
inhibition [2]: 69.8% (active)

CCc1ccc(C=C2SC(=S)N(CCCC(=O)Nc3ccc(C(=O)O)cc3)C2=O)cc1
inhibition [1]: -9.93% (inactive)
inhibition [2]: -5.86% (inactive)

COc1cc(NC(=O)c2cccs2)c(C(=O)OCC(=O)c2cc(C)n(-c3ccccc3)c2C)cc1OC
inhibition [1]: 27.5% (inactive)
inhibition [2]: 67% (active)

O=C(Cn1cnc2ccccc21)N/N=C/C(Br)=C/c1ccccc1
inhibition [1]: -14% (inactive)
inhibition [2]: -5.7% (inactive)

Cc1cccc(C)c1NC(=O)C[n+]1cc(-c2ccccc2)n2c1CCC2
inhibition [1]: -22.3% (inactive)
inhibition [2]: -2.7% (inactive)

CS(=O)(=O)Nc1cccc(NC(=O)C2Cc3c(-c4cccc(F)c4)ccnc3O2)c1 (centres undefined)
inhibition [1]: 21.8% (inactive)
inhibition [2]: 36.3% (inactive)

Cc1cc(C(=O)CN2C(=O)c3ccccc3S2(=O)=O)c(C)n1-c1ccccc1
inhibition [1]: -10.4% (inactive)
inhibition [2]: 55.4% (active)

Cc1ccc(NC(=O)Cn2cccc2C2=NC(c3ccccc3)CO2)cc1C (centres undefined)
inhibition [1]: -8.04% (inactive)
inhibition [2]: -4.44% (inactive)

CN(C(=O)CCc1nnc(-c2ccc(-c3ccccc3)cc2)o1)C1CCOCC1
inhibition [1]: -6.16% (inactive)
inhibition [2]: 26.7% (inactive)

CCCC(O)(CCC)C(=O)NN(C(=O)CCl)c1ccccc1
inhibition [1]: 8.55% (inactive)
inhibition [2]: 30.1% (inactive)

NC(Cc1ccc(Cl)cc1)c1csc(NC(=O)NCC2CCCCC2)n1 (centres undefined)
inhibition [1]: -2.01% (inactive)
inhibition [2]: 3.16% (inactive)

Cc1c(CCC(=O)N2CCC(C(=O)O)CC2)c(=O)oc2cc3oc4c(c3cc12)CCCC4
inhibition [1]: 33.6% (inactive)
inhibition [2]: 61% (active)

COc1ccc(-c2ncncc2-c2csc(C)n2)c(O)c1
inhibition [1]: -10.8% (inactive)
inhibition [2]: -21.2% (inactive)

CCN(CC)c1nc(C=Cc2ccc(N(C)C)cc2)c2nccnc2n1
inhibition [1]: 17.1% (inactive)
inhibition [2]: 21.8% (inactive)

Cc1cc(F)ccc1NC(=O)CCc1c(C)nn(-c2ccc(N3CCCCC3)nn2)c1C
inhibition [1]: -53% (inactive)
inhibition [2]: 3.56% (inactive)

CC(C)COc1ccc(C/C(N)=N/n2cnnc2)cc1
inhibition [1]: 22.1% (inactive)
inhibition [2]: 40.3% (inactive)

CCN(CC)C(=O)C1CCCN(c2ncnc3c2cnn3-c2cccc(C)c2)C1 (centres undefined)
inhibition [1]: -13.2% (inactive)
inhibition [2]: 30.7% (inactive)

O=C(c1ccc(CS(=O)Cc2ccc(Cl)cc2)o1)N1CCN(c2ccccn2)CC1 (centres undefined)
inhibition [1]: -9.03% (inactive)
inhibition [2]: -6.91% (inactive)

CCOc1ccc(CN2CCNC(=O)C2CC(=O)NCCc2cnccn2)cc1 (centres undefined)
inhibition [1]: 10.4% (inactive)
inhibition [2]: -23.9% (inactive)

O=C1NC(c2ccccc2)Cc2ccncc21 (centres undefined)
inhibition [1]: -6.21% (inactive)
inhibition [2]: -28.4% (inactive)

COc1ccc(-c2nc(-c3ccccc3)no2)c(OC)c1
inhibition [1]: 3.43% (inactive)
inhibition [2]: 53.8% (active)

CC(=NCc1ccco1)c1c(C)[nH]n(-c2nc3ccccc3s2)c1=O
inhibition [1]: -24% (inactive)
inhibition [2]: 14.3% (inactive)

Cc1ccc(C(=O)O/N=C(\N)c2ccccn2)cc1C
inhibition [1]: -29.9% (inactive)
inhibition [2]: -24.9% (inactive)

CCOc1cc(NC(=S)NCc2ccco2)c(OCC)cc1NC(=O)CC
inhibition [1]: -10.4% (inactive)
inhibition [2]: -9.88% (inactive)

O=C1CSc2ccc(C(=O)Nc3cccc(S(=O)(=O)Nc4ccc(Br)cc4)c3)cc2N1
inhibition [1]: 11.2% (inactive)
inhibition [2]: 25.2% (inactive)

COc1ccc(O)c(C(=O)c2cnn(S(=O)(=O)c3ccc(C)cc3)c2)c1
inhibition [1]: -7.7% (inactive)
inhibition [2]: 7.12% (inactive)

CC(=O)Nc1ccc(NC(=O)c2cc(=O)c3ccccc3o2)cc1
inhibition [1]: -12.5% (inactive)
inhibition [2]: -8.33% (inactive)

O=C(COC(=O)CCCOc1ccc(Cl)cc1Cl)NCc1ccccc1
inhibition [1]: 0.2% (inactive)
inhibition [2]: 15.4% (inactive)

O=C1CCCC/C1=C/Nc1ccc2c(c1)OCO2
inhibition [1]: -58.7% (inactive)
inhibition [2]: -65.5% (inactive)

CC(=O)c1ccc(OC2(C)CCN(Cc3ccc(OC(F)(F)F)cc3)C2)cc1 (centres undefined)
inhibition [1]: -12.4% (inactive)
inhibition [2]: -13.5% (inactive)

COc1cccc(N2C(=O)CC(NNC(=O)c3cccs3)C2=O)c1 (centres undefined)
inhibition [1]: -15.3% (inactive)
inhibition [2]: -23.7% (inactive)

COc1ccc(-c2nc3ccccn3c2NC2CCCCC2)cc1SC1CCCCC1
inhibition [1]: 17.4% (inactive)
inhibition [2]: -1.51% (inactive)

COc1ccc(C(=O)O/N=C(\N)c2ccccn2)cc1
inhibition [1]: -70.2% (inactive)
inhibition [2]: 30% (inactive)

O=C(N/N=C/c1coc2ccc(Cl)cc2c1=O)c1ccncc1
inhibition [1]: -13.1% (inactive)
inhibition [2]: 31.4% (inactive)

c1ccc(-n2cnc3ccccc32)cc1
inhibition [1]: -25.6% (inactive)
inhibition [2]: 5.17% (inactive)

O=C1C2CCCN2C(=S)N1C1CCCCC1 (centres undefined)
inhibition [1]: 1.86% (inactive)
inhibition [2]: 3.89% (inactive)

CCOC(=O)C1(Cc2ccc(Cl)cc2)CCN(C(C)Cc2ccc(O)c(OC)c2)CC1 (centres undefined)
inhibition [1]: 15.9% (inactive)
inhibition [2]: 30.1% (inactive)

CCCCCc1c(C)nc(N2CCc3ccccc32)[nH]c1=O
inhibition [1]: -17.3% (inactive)
inhibition [2]: 14.9% (inactive)

Cc1c([N+](=O)[O-])cnc(Sc2ccccc2)c1[N+](=O)[O-]
inhibition [1]: 3.41% (inactive)
inhibition [2]: 16.7% (inactive)

Cc1ccc(-n2c(C)c([N+](=O)[O-])c3ccc(O)cc32)cc1
inhibition [1]: 2.28% (inactive)
inhibition [2]: 47.5% (active)

CC(OC(=O)CN1C(=O)NC2(CCCC2)C1=O)c1ccc(F)cc1 (centres undefined)
inhibition [1]: -16.9% (inactive)
inhibition [2]: -26.5% (inactive)

CC(=O)N1/C(=C/c2ccc(N(C)C)cc2)C(=O)c2ccccc21
inhibition [1]: 13.3% (inactive)
inhibition [2]: 72.6% (active)

CCOC(=O)c1ccc(-c2ccc(N3C(c4ccsc4)=Cc4ccc(F)cc4C3c3c[nH]c4ccc(C#N)cc34)cc2)cc1F (centres undefined)
inhibition [1]: -3.42% (inactive)
inhibition [2]: 33.6% (inactive)

Cc1cc(C(=O)C(C)OC(=O)c2ccc(NC(=O)CC#N)cc2)c(C)n1-c1ccccc1 (centres undefined)
inhibition [1]: -36% (inactive)
inhibition [2]: 26.3% (inactive)

CC(C)c1ccc(/C=C/C(=O)N2CCCCCC2)cc1
inhibition [1]: -73.2% (inactive)
inhibition [2]: -26% (inactive)

Cc1nnc(NC(=O)c2nc(S(=O)(=O)Cc3ccccc3C)ncc2Cl)s1
inhibition [1]: 42% (active)
inhibition [2]: 49.7% (active)

O=C(c1ccc(S(=O)(=O)NCc2ccco2)cc1)N1CCN(Cc2ccc3c(c2)OCO3)CC1
inhibition [1]: -2.59% (inactive)
inhibition [2]: 3.12% (inactive)

Cc1nc(SCCC(=O)O)c2cc(-c3ccccc3)sc2n1
inhibition [1]: 48.6% (active)
inhibition [2]: 80.1% (active)

CC(C)C[C@H]1CN(CCCC[C@H]2CNC(=O)C(=O)N2CCc2ccccc2)C(=O)C(=O)N1CCC1CCCCC1
inhibition [1]: 10.7% (inactive)
inhibition [2]: -17.3% (inactive)

Cc1cc(C)cc(NC(=O)Nc2cc(S(=O)(=O)N(C)C)ccc2C)c1
inhibition [1]: -9.93% (inactive)
inhibition [2]: -21.3% (inactive)
